Assay in all cases: NCI-60 one-dose screen, 48 h (100 = growth as untreated, 0 = no growth, -100 = all killed)
Conditions in all cases: 10 µM unless noted

Assay [1] concerns SK-MEL-2 melanoma.
The subject of assay [2] is EKVX NSCLC.
The subject of assay [3] is SN12C renal.
In assay [4] the test system is UO-31 renal.
The test system of assay [5] is TK-10 renal.
Assay [6] concerns ACHN renal.
Assay [7] has as its system CAKI-1 renal.
The subject of assay [8] is CCRF-CEM leukemia.
The test system of assay [9] is MOLT-4 leukemia.
In assay [10] the test system is RPMI-8226 leukemia.
Assay [11] deals with OVCAR-8 ovarian.
The test system of assay [12] is OVCAR-5 ovarian.
The subject of assay [13] is OVCAR-4 ovarian.
The test system of assay [14] is SK-OV-3 ovarian.
In assay [15] the test system is IGROV1 ovarian.
Assay [16] relates to OVCAR-3 ovarian.
Assay [17] has as its system HS 578T breast.
In assay [18] the test system is NCI/ADR-RES ovarian.
Assay [19] concerns SR leukemia.

The panel holds about 83,000 compounds, 20% with a hit somewhere; the sample as a whole holds those more often.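 Growth was measured after 48 h exposure to one concentration of compound in 96-well plates. Values under 10 count as active.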 Values without a mark were called inactive. The source made the active and inactive calls.

As to `O=C(Cc1ccc(F)c(Cl)c1)Nc1cc(C2(C(F)(F)F)CC2)nn1CC1CCCCC1`, the growth was -48.8% (active) in assay [1]; 3.93% (active) in assay [2]; 6.18% (active) in assay [3]; -3.33% (active) in assay [4]; 3.08% (active) in assay [5]; -7.99% (active) in [6]. For the same molecule, the growth in [7] was -14.3% (active); in assay [8], 20.1%; in assay [9] it was 11.7%; in assay [10] it was 4.24% (active); in assay [11], 8.52% (active); in assay [12] it was 0.818% (active). The growth in assay [13] is 13.5%; in assay [14] it was -19.9% (active); in assay [15], 24.5%; in assay [16], 6.25% (active); in [17], -0.843% (active); in assay [18], 4.86% (active).
Consider `COc1cc(Nc2cn[nH]c2-c2ccc(Cl)cc2)cc(OC)c1OC`, for which the growth in assay [1] is 32.4%; in assay [2] it was 62.7%; in assay [3], 52.5%; in assay [4], 32.3%; in assay [5], 67%; in assay [6] it was 71.1%. For the same molecule, the growth in [7] is 59.9%; in assay [8], 24.3%; in [9], 19.7%; in assay [19] it was 10.1%; in assay [11], 70.2%; in assay [12], 54.6%. Also, the growth in [13] was 61.5%; in assay [14] it was 30.9%; in [15], 39.8%; in assay [17] it was 44.1%; in assay [18], -26% (active).
With `CC(=O)OC[C@H]1OC(Sc2sc(C(=O)c3ccc(C)cc3)c(N)c2-c2nc3ccccc3s2)[C@H](OC(C)=O)[C@@H](OC(C)=O)[C@@H]1OC(C)=O` (stereo partly drawn), the growth was 93.6% in [1]; 75% in assay [2]; 41.9% in assay [3]; 25.7% in assay [4]; 99.3% in [5]; 23.1% in [6]. In addition, the growth in assay [7] was 53.7%; in assay [8] it was 60.5%; in assay [9], 80%; in [10] it was 46.5%; in assay [11], 58.7%; in [12] it was 58.6%. Besides, the growth in assay [13] was -13.9% (active); in [14], 89.9%; in assay [15], 48.2%; in assay [16] it was 59.4%; in assay [17], 52.5%; in assay [18], 62.9%.
Turning to `CN1CCN(Cc2ccc(NC(=O)c3cncc(C#Cc4cnccc4C#N)c3)cc2C(F)(F)F)CC1`, the growth in assay [1] is 52%; in assay [2] it was 66.4%; in assay [3] it was 60.5%; in [4] it was 43.5%; in assay [5], 108%; in [6], 66.8%. The growth in assay [7] is 54.8%; in assay [8] it was 59%; in assay [9] it was 66.1%; in [10], 34.1%; in assay [11] it was 74.2%; in [12] it was 60.5%. Besides, the growth in assay [13] was 35.9%; in [14], 101%; in assay [15], 67.2%; in [16], 86.3%; in [17], 24%; in assay [18], 74%.
As to `O=C(N/N=C/[C@H](O)[C@@H](O)[C@@H](O)[C@H](O)CO)c1ccc(NC(=O)c2cccnc2)cc1`, the growth was 109% in [1]; 107% in assay [2]; 99.4% in assay [3]; 92.5% in assay [4]; 106% in assay [5]; 103% in assay [6]. The growth in [7] was 101%; in [8], 103%; in assay [9], 114%; in [19], 103%; in [11], 105%; in [12] it was 106%. In addition, the growth was 102% in [13]; 108% in assay [14]; 110% in assay [15]; 120% in assay [16]; 108% in assay [17]; 106% in assay [18].
`CC1=NN(c2ccc(S(=O)(=O)O)cc2)C(=O)C1N=Nc1ccc(-c2ccc(N=Nc3ccc(OS(=O)(=O)c4ccc(C)cc4)cc3)c(S(=O)(=O)O)c2)cc1` (stereo not drawn): the growth in [1] was 78.8%; in assay [2], 107%; in [3], 93.6%; in assay [4], 69.8%; in [5], 97.2%; in [6], 102%. Also, the growth in assay [7] is 100%; in assay [8], 67.8%; in [9], 84.3%; in assay [10], 74.5%; in assay [11], 102%; in assay [12], 76.6%. Further, the growth in [13] was 93.8%; in assay [14], 95.4%; in assay [15], -7.99% (active); in assay [16], 111%; in assay [17] it was 80%; in [18] it was 97.9%.
For `CCCC1CCC(O)(C(C)(O)C(=O)NC2C(=O)N3NCCCC3C(=O)N(O)C(C)C(=O)N3NCCCC3C(=O)N3NCC(O)CC3C(=O)NC(C)C(=O)OC2C(C)C)OC1CC` (stereo not drawn), the growth was -43.7% (active) in assay [1]; -63.4% (active) in assay [2]; -67.9% (active) in assay [3]; 0.226% (active) in [4]; -85.3% (active) in assay [5]; -68.1% (active) in assay [6]. Moreover, the growth in [7] is -82.6% (active); in assay [8], -84.5% (active); in assay [9], -82.7% (active); in assay [19] it was -87.6% (active); in assay [11], -71.8% (active); in [12], -98.4% (active). Besides, the growth in [13] was -81% (active); in assay [14], -96.3% (active); in [15], -40% (active); in assay [16], -89.9% (active); in assay [17], -78.1% (active); in assay [18], -76.7% (active).
For `O=CN1N=C(c2ccc(Nc3ccnc4cc(Cl)ccc34)cc2)CC1c1ccccc1` (stereo not drawn), the growth in assay [1] was 32.6%; in assay [2], 46.2%; in assay [3] it was 53.8%; in assay [4], 24.1%; in assay [5], 59.7%; in assay [6] it was 33.4%. Also, the growth is 38.2% in assay [7]; 15% in [8]; 13.8% in [9]; 17.2% in assay [10]; 51.8% in [11]; 84.1% in [12]. Also, the growth in [13] is 39%; in assay [14], 41.3%; in assay [15] it was 50.2%; in assay [16] it was 14.6%; in assay [17], 47.5%; in assay [18], 7.22% (active).

These data come from PubChem BioAssay (NCI).
